Among the data in PubChem BioAssay (NCI) are growth values, retold here.

Each structure is given as a SMILES string. The panel holds about 83,000 compounds, 20% with a hit somewhere; the sample as a whole holds those more often.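 Assay: single dose, 48 h. Readout: percent growth (0 = no net growth; negative = cell death). Active: <10.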 A number with no mark means an inactive call. Calls of active or inactive are those of the source.

Among the test systems are DU-145 prostate; K-562 leukemia; MALME-3M melanoma; MDA-MB-231 breast; RXF 393 renal; SF-268 CNS; SF-295 CNS; SF-539 CNS; UACC-257 melanoma; M14 melanoma.
Common to all, as to assay: NCI-60 one-dose screen, 48 h (100 = growth as untreated, 0 = no growth, -100 = all killed)
Holding throughout (details): 10 µM unless noted

As to `CCOC(=O)c1nc2c3ccccc3ccn2c1C(=O)OCC`, the growth was 92.1% with DU-145 prostate; 99.1% in the assay with K-562 leukemia; 103% with MALME-3M melanoma; 98.2% with MDA-MB-231 breast; 103% in the assay with RXF 393 renal; 89% with SF-268 CNS. The growth is 104% in the assay on SF-295 CNS, 99.9% with SF-539 CNS, 126% in the assay on UACC-257 melanoma and 121% in the assay on M14 melanoma.
As to `COc1cccc(-c2nc3occn3c2-c2ccnc(NCCNS(=O)(=O)c3ccc(C(F)(F)F)cc3)n2)c1`, the growth in the assay with DU-145 prostate was 96.4%; in the assay with K-562 leukemia, 71.6%; with MALME-3M melanoma, 107%; in the assay with MDA-MB-231 breast, 87.2%; in the assay on RXF 393 renal, 90.8%; with SF-268 CNS it was 88.2%. The growth is 99.1% with SF-295 CNS, 104% in the assay on SF-539 CNS, 121% in the assay with UACC-257 melanoma and 102% in the assay on M14 melanoma.
Take `O=C(C1CCC1)N1N=C(c2ccc(-n3ccc(C(F)(F)F)n3)cc2)CC1c1ccc[nH]1` (stereo not given): the growth with DU-145 prostate was 103%; in the assay with K-562 leukemia, 77.4%; in the assay with MALME-3M melanoma, 98.6%; in the assay with MDA-MB-231 breast, 83.1%; in the assay on RXF 393 renal it was 115%; in the assay on SF-268 CNS, 102%. In addition, the growth in the assay on SF-295 CNS was 95%; in the assay with SF-539 CNS, 98%; in the assay with UACC-257 melanoma, 92.2%; with M14 melanoma, 93.2%.
As to `Cc1ccc(/C=N/NC(=O)CSc2nc3ccccc3c(=O)n2Cc2ccc(S(N)(=O)=O)cc2)cc1`, the growth is 105% in the assay on DU-145 prostate; 63.3% with K-562 leukemia; 97% with MALME-3M melanoma; 89.7% with MDA-MB-231 breast; 86.8% in the assay with RXF 393 renal; 78.2% in the assay with SF-268 CNS. In addition, the growth is 95% in the assay with SF-295 CNS, 102% in the assay with SF-539 CNS, 96.4% in the assay on UACC-257 melanoma and 98.1% with M14 melanoma.
`N#C/C(=C\c1ccc([N+](=O)[O-])s1)c1nc2cc(Br)ccc2s1`: the growth in the assay with DU-145 prostate was 25.9%; in the assay with K-562 leukemia, -5.1% (active); in the assay with MALME-3M melanoma, -81.3% (active); in the assay with MDA-MB-231 breast, -56.1% (active); with RXF 393 renal it was -17.1% (active); in the assay with SF-268 CNS it was 6.29% (active). The growth in the assay with SF-295 CNS was 65.7%; in the assay on SF-539 CNS, -71% (active); in the assay with UACC-257 melanoma, 5.39% (active); in the assay with M14 melanoma, -81.9% (active).
Take `C/C(=N\NC(=O)CSc1nc2ccccc2c(=O)n1CCc1ccc(S(N)(=O)=O)cc1)c1ccccn1`: the growth is 44.1% in the assay on DU-145 prostate; 25.2% in the assay on K-562 leukemia; 36.5% with MALME-3M melanoma; 27.4% with MDA-MB-231 breast; 52.8% with RXF 393 renal; 34.3% in the assay on SF-268 CNS. Besides, the growth with SF-295 CNS was 13.4%; with SF-539 CNS it was 29.8%; in the assay on UACC-257 melanoma, 45.9%; with M14 melanoma, 17.6%.
For the compound `CN[C@@H](C)C(=O)N[C@H]1CCS[C@H]2CC(C)(C)[C@@H](C(=O)N[C@H]3c4ccccc4C[C@H]3OCC#CC#CCO[C@@H]3Cc4ccccc4[C@@H]3NC(=O)[C@H]3N4C(=O)[C@@H](NC(=O)[C@H](C)NC)CCS[C@H]4CC3(C)C)N2C1=O`, the growth in the assay with DU-145 prostate was 101%; in the assay with K-562 leukemia, 100%; in the assay with MALME-3M melanoma, -42.8% (active); in the assay with MDA-MB-231 breast, -51.2% (active); in the assay with RXF 393 renal, 2.22% (active); in the assay on SF-268 CNS, 124%. Besides, the growth with SF-295 CNS is 86.8%; in the assay with SF-539 CNS, -43.6% (active); with UACC-257 melanoma it was 101%; in the assay on M14 melanoma, 103%.
`COc1ccc(/C=C2\Oc3cc(OCCCN4CCCCC4)ccc3C2=O)cc1OC`: the growth in the assay on DU-145 prostate is 95.9%; in the assay on K-562 leukemia it was -22.8% (active); in the assay on MALME-3M melanoma, 104%; in the assay on MDA-MB-231 breast, 78.6%; in the assay on RXF 393 renal, 74.4%; in the assay with SF-268 CNS it was 86.5%. The growth in the assay with SF-295 CNS was 102%; with SF-539 CNS it was 91.5%; in the assay with UACC-257 melanoma it was 102%; in the assay on M14 melanoma, 98.7%.
In the case of `O=S(=O)(NCCNc1nccc(-c2c(-c3cccc(F)c3)nc3sccn23)n1)c1ccccc1`, the growth was 40% in the assay with DU-145 prostate; 23.9% with K-562 leukemia; 68.5% in the assay on MALME-3M melanoma; 66% in the assay on MDA-MB-231 breast; 64.1% in the assay on RXF 393 renal; 43.5% in the assay on SF-268 CNS. Moreover, the growth in the assay with SF-295 CNS was 47.4%; in the assay with SF-539 CNS, 65.5%; in the assay on UACC-257 melanoma, 65.3%; in the assay on M14 melanoma, 41.4%.
In the case of `O=C1Nc2cc(-c3ccc(NC(=O)c4ccccc4)cc3)ccc2/C1=C/c1ccc[nH]1`, the growth is 98.9% in the assay with DU-145 prostate; 95.1% in the assay on K-562 leukemia; 102% with MALME-3M melanoma; 90% in the assay with MDA-MB-231 breast; 111% with RXF 393 renal; 101% in the assay on SF-268 CNS. Also, the growth in the assay on SF-295 CNS was 106%; with SF-539 CNS it was 98%; with UACC-257 melanoma it was 110%; with M14 melanoma, 105%.
With `CSc1nc2sc3cccc(Cl)c3n2c(=N)c1C#N`, the growth with DU-145 prostate was 105%; with K-562 leukemia it was 106%; in the assay on MALME-3M melanoma, 95.3%; in the assay on MDA-MB-231 breast, 90.1%; with RXF 393 renal it was 131%; with SF-268 CNS, 102%. For the same compound, the growth with SF-295 CNS is 108%; in the assay on SF-539 CNS, 109%; in the assay with UACC-257 melanoma, 108%; in the assay with M14 melanoma, 102%.
On to `O=C(NO)c1ccc(-n2nc(-c3ccccc3)c3ccccc32)cc1`, for which the growth in the assay with DU-145 prostate was 38.4%; with K-562 leukemia, 37.8%; in the assay with MALME-3M melanoma, 57%; in the assay on MDA-MB-231 breast, 40.3%; in the assay on RXF 393 renal, 36.5%; in the assay with SF-268 CNS, 54.7%. Moreover, the growth with SF-295 CNS is 80.9%; in the assay on SF-539 CNS, 49.3%; in the assay with UACC-257 melanoma, 78.5%; in the assay on M14 melanoma it was 57.2%.
As for `COc1cc2nc(-c3ccc(Cl)cc3)cc(OCCCN3CCC(O)CC3)c2cc1OC`, the growth with DU-145 prostate was 38.5%; in the assay with K-562 leukemia, 13.9%; in the assay on MALME-3M melanoma, 64%; in the assay on MDA-MB-231 breast it was 26.1%; in the assay on RXF 393 renal, 46.3%; in the assay with SF-268 CNS, 54.8%. Further, the growth with SF-295 CNS is -10.5% (active); in the assay with SF-539 CNS it was 54.3%; with UACC-257 melanoma it was 8.39% (active); in the assay on M14 melanoma, -48% (active).
